Results from PubChem BioAssay (NCATS).
Several values for one entry are separate records, joined by “and”; a condition that tells them apart may be missing. Equal entries are not always repeated. Inconclusive results are not listed. A number with no mark means an inactive call. Calls follow the shape of the dose curve; as a rule, active = well fitted curve in the direction sought with a large enough effect; inconclusive = small, poorly fitted or top-dose-only effect, or another doubt; inactive = no such curve, though single readings can be large or run the other way.

Assay: qHTS Assay for Identifying Gametocytocidal Compounds (AID 743244);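 also: actives lower the fluorescent signal which means gametocytes are killed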
Conditions: P. falciparum 3D7 stage III-V gametocytes, alamarBlue, 72 h; max response: hits give low values
In short: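 Stage III-V P. falciparum 3D7 gametocytes, 20,000 per well, were exposed to compounds for 72 h at 37C, 5% CO2. AlamarBlue was then added for 24 h and viability was read as fluorescence at Ex 525/Em 598 nm.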
% is scaled to controls: 0 for no effect and ±100 for the full control effect.

Compound | max response
O=C(O)Cc1cc(I)c(Oc2ccc(O)c(I)c2)c(I)c1 | 10.9%
OC[C@H]1O[C@@H](O[C@H]2[C@H](O)[C@@H](O)[C@H](O)O[C@@H]2CO)[C@H](O)[C@@H](O)[C@@H]1O | 2.58%
Cc1cc(C(=O)NCCc2ccc(S(=O)(=O)NC(=O)NN3CCCCCC3)cc2)no1 | 4.46%
CCC(Cc1c(I)cc(I)c(O)c1I)C(=O)O (configuration not stated) | 11.2%
CO/N=C(\C(=O)N[C@@H]1C(=O)N2C(C(=O)[O-])=C(C[n+]3cccc4c3CCC4)CS[C@H]12)c1csc(N)n1 | 15.5%
CS(=O)(=O)OCC(O)C(O)COS(C)(=O)=O (configuration not stated) | -2.1%
C=O | 20.4%
CNCC(=O)N[C@@H](CCCN=C(N)N)C(=O)N[C@H](C(=O)N[C@@H](Cc1ccc(O)cc1)C(=O)N[C@H](C(=O)N[C@@H](Cc1cnc[nH]1)C(=O)N1CCC[C@H]1C(=O)N[C@@H](C)C(=O)O)C(C)C)C(C)C | 5.17%
Cc1cccc(Nc2ncccc2C(=O)O)c1C | 39.6%
CCOC(=O)[C@H](CS)NCCN[C@@H](CS)C(=O)OCC | 2.46%
CSc1nc2cc(Oc3cccc(Cl)c3Cl)c(Cl)cc2[nH]1 | 0.358%
CC(C)C[C@H](NC(=O)[C@@H](COC(C)(C)C)NC(=O)[C@H](Cc1ccc(O)cc1)NC(=O)[C@H](CO)NC(=O)[C@H](Cc1c[nH]c2ccccc12)NC(=O)[C@H](Cc1cnc[nH]1)NC(=O)[C@@H]1CCC(=O)N1)C(=O)N[C@@H](CCCN=C(N)N)C(=O)N1CCC[C@H]1C(=O)NNC(N)=O | 16.2% and -4.65%
